Bioassay records: PubChem, Fisher Drug Discovery Resource Center
The list is not random: actives were taken first. Their share in the collection is about 0.28%.
mcGAS lum = blocks mouse cGAS activity; AID 1259399; inhibition, % at 12.5 µM; actives 0.15% (n = 160,000); recombinant cGAS, Kinase-Glo ATP depletion luminescence;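 also: 0% = negative control wells and 100% = reference inhibitor with no enzyme activity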
hcGAS lum = human cGAS inhibition; Q8N884; recombinant h-cGAS, ATP depletion, Kinase-Glo luminescence; inhibition, % at 12.5 µM; actives 0.081% (n = 290,000);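 also: 0% = vehicle reaction and 100% = reaction without DNA for no activity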
NPYLR7 ag = activates Aedes aegypti NPYLR7 receptor | HEK293T NPYLR7/Galpha15, GCaMP6s calcium fluorescence | activation, % at 10 µM | actives 0.15% (n = 270,000); in the data active = activation above about 40%;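 also: 0% = vehicle and 100% = reference agonist at the receptor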
* hit, by the source's call; x = no result shown. Rule as the data show it, unless noted: active = inhibition above about 40%; inactive = the rest.

SMILES	mcGAS lum	hcGAS lum	NPYLR7 ag
CCN1C[C@]2(COC(=O)c3ccccc3N3C(=O)C[C@H](C)C3=O)CC[C@H](OC)[C@]34C2[C@H](OC)[C@](O)([C@H]13)[C@@]1(O)C[C@H](OC)[C@H]2C[C@@H]4[C@@H]1[C@H]2OC	x	5	1
N#Cc1c(O)c(Cl)c(Cl)c(C#N)c1Cl	55*	30	4
Cc1ccnc(CC(C)N(C)Cc2ccc(S(C)(=O)=O)cc2)c1 (stereo not given)	-7	-2	-2
CCC(NC)c1nc2ccccc2c(=O)n1-c1ccc(F)cc1 (stereo not given)	x	-7	2
CC(=O)O.CC(=O)O.[Cd]	x	74*	-9
O=C(c1ccc(C(F)(F)F)c(F)c1)N1CCN(CCOC(c2ccccc2)c2ccccc2)CC1	-7	-7	3
COc1cccc(OC)c1CNC(=O)c1cn(Cc2cccc(C(F)(F)F)c2)nn1	-9	-5	x
COC(=O)[C@]12CCC(C)(C)C[C@H]1[C@H]1C(=O)C=C3[C@@]4(C)C=C(C#N)C(=O)C(C)(C)[C@@H]4CC[C@@]3(C)[C@]1(C)CC2	52*	38	1
CC1(C)C(C(=O)N2CCCC2)C1(C)C	x	-3	9
CC[C@@]1(O)C[C@H](O[C@H]2C[C@H](N(C)C)[C@H](O)[C@H](C)O2)c2c(cc3c(c2O)C(=O)c2c(O)cccc2C3=O)[C@H]1C(=O)OC	x	72*	34
Cc1cccc(N2C(=O)NC(=O)/C(=C/c3cn(C)c4ccccc34)C2=O)c1	1	0	53*
COc1ccc2c3c([nH]c2c1)C(C)=NCC3	-3	-6	0
COc1cccc([C@@H]2CN(C(=O)c3ncc(C)[nH]3)[C@@H]3C4CCN(CC4)[C@@H]32)c1	-8	-2	4
Cn1c(O)c(C=Nc2ncccn2)c(=O)n(C)c1=O	x	1	3
O=[N+]([O-])c1cc(O)c(O)c([N+](=O)[O-])c1	8	3	-6
CCn1nc(-c2cccs2)nc2c(=O)n(C)c(=O)nc1-2	59*	17	12
O=C(O)c1ccccc1-c1c2cc(Br)c(=O)cc-2oc2[c]([Hg])c(O)c(Br)cc12	x	34	60*
CCN(CC)P(=S)(C=C1N(C)c2ccccc2C1(C)C)CC (stereo not given)	x	-6	4
O=c1c(O)c(-c2ccc(O)c(O)c2)oc2c(O)c(O)cc(O)c12	x	47*	-3
COCCN(CC(=O)Nc1nc(CC(=O)N(CCN(C)C)Cc2ccccc2)cs1)C(=O)C1CCCCC1	-4	-8	18
O=C(CN1CC=C(c2ccccc2)CC1)Nc1cccc(S(=O)(=O)NC2=NCCC2)c1	x	-6	1
CCCOc1c(I)cc(/C=C\[N+](=O)[O-])cc1OC	x	0	2
O=[N+]([O-])c1ccc(O)c([N+](=O)[O-])c1	x	72*	-28
COc1cccc(CC(C)NC(=O)NCC2CCCC2O)c1 (stereo not given)	x	-7	2
O=[N+]([O-])c1ccc(O)c(Cl)c1	x	2	6
Nc1ccc(-n2c(=O)[nH]c3ccccc3c2=O)cc1	x	0	-3
CC(C)[C@@H]1C[C@@H]2C[C@H](N(CCO)C3CCCC3)C[C@@H]2CO1	-4	4	2
O=C1C=C2C(=CCOC2O)O1 (stereo not given)	106*	88*	x
COc1ccc2cc(-c3[nH]ncc3CNC(C)Cc3cccs3)ccc2c1 (stereo not given)	-2	-8	1
N#CC(C#N)=Cc1ccc(O)cc1	x	-7	4
